This is part of a sample that, as a whole, favours compounds with a hit. Of some 83,000 tested, about 20% had one in any assay.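 How to read the values: 0–100, growth inhibition (40 = 60% inhibited); 0, no net growth; -100 to 0, cell death (-40 = 40% of starting cells died; -100 = all dead).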 A number with no mark means an inactive call. Active and inactive are the calls of the source. How the source made its calls: active means growth percent below 10; inactive means the rest.
Tested on: LOX IMVI melanoma
Assay: NCI-60 one-dose screen, 48 h (100 = growth as untreated, 0 = no growth, -100 = all killed)
Details: 10 µM unless noted

SMILES | growth
COc1cc(-c2nc(-c3nc4cc(C(=O)c5ccccc5)ccc4[nH]3)cc3c2[nH]c2ccccc23)cc(OC)c1OC | 85.2%
COc1cc(C2=NOC(c3cc(OC)c(OC)c(OC)c3)C2)ccc1OCCCCOc1cc2c(cc1OC)C(=O)N1CCC[C@H]1C=N2 (stereo partly specified) | -68.6% (active)
O=C(CCCCCCc1nc2ccc(Br)cc2[nH]1)NO | -98.9% (active)
CCCCOc1ncnc2nc[nH]c12 | 103%
CC(C)=CCC[C@H](C)c1ccc(C)c2c1OCN(CCO)C2 | 100%
O=C(Nc1cccc(Cl)c1)Nc1cc(C(F)(F)F)ccc1Cl | -11.8% (active)
CCCCC(CCc1ccccn1)C(=O)c1ccccc1 (stereo unspecified) | 96.5%
Nc1cccc(S(=O)(=O)c2cccc(N)c2)c1 | 104%
O=C(Nc1ccc2ncnc(Nc3ccc(F)c(Cl)c3)c2c1)c1cccs1 | 51%
O=[N+]([O-])c1ccccc1CN1CCCCC1 | 96.6%
COc1cc2c(cc1OCCCOc1cc3c(cc1OC)C(=O)N1CCC[C@H]1C=N3)C=CC(C)(C)O2 | 69.6%
CCCCCCCCCC1=NC(C)(C)CN1C(C)(C)CO | 85.6%
COCCn1c(Nc2ccc(C(=O)NO)cc2)nc2ccccc21 | 73.6%
O=C(CSc1ccc(Cl)cc1)Nc1ccc(-c2nc3ccccc3s2)c(Cl)c1 | 63.2%
COc1cc(/C=C2\C(=O)Nc3ccc(N(C)C)cc32)cc(OC)c1OC | 32.8%
CC(C)(C)NC(=O)C(OC(=O)C1CCc2cc(F)ccc2O1)c1ccccc1Cl (stereo unspecified) | 102%
